Among all 340,000 compounds or so, about 2,100 (0.62%) were called active.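 Rule for the calls: active = first-screen hits whose inhibition reached a set limit at any dose in the follow-up dose series; inconclusive = inhibition above the set first-screen limit but never retested; inactive = the rest.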 Only a sample is shown. Entries with a potency or affinity are not part of this list.
biological target: Rac GTPase-activating protein 1 (Homo sapiens) (UniProt Q9H0H5); assay: blockers of MgcRacGAP-driven Rac1 GTP hydrolysis – biochemical, ADP Hunter fluorescence, primary and confirmatory, confirmation (AID 624330); conditions: MgcRacGAP-stimulated Rac1 GTP hydrolysis, at 30 µM, hits give high values, GST-tagged Rac1 F28L mutant substrate;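 note: fluorescence reports GDP produced by GAP-driven GTP hydrolysis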
Sequence (Q9H0H5 whole entry, looked up): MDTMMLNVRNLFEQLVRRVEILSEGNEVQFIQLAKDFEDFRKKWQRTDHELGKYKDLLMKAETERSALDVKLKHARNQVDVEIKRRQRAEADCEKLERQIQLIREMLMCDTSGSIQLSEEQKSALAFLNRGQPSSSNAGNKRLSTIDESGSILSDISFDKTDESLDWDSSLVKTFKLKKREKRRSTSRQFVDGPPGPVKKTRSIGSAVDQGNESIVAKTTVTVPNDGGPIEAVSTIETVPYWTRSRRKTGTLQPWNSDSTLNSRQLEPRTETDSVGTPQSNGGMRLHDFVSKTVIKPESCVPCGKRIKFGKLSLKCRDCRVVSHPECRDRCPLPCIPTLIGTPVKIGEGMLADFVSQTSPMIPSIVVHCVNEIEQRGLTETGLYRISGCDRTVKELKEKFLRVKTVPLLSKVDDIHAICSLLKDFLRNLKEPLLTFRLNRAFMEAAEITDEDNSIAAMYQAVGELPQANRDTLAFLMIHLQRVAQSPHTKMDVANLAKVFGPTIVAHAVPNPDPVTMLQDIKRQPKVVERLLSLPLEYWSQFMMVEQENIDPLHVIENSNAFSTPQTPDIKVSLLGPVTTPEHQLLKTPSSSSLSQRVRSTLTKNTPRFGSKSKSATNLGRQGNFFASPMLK

inhibition, inactive:
CCCn1c2c(c(O)c(C(=O)NCc3ccccc3)c1=O)CCCC2 0.77%
COCCCN(C(=O)CSCC(=O)Nc1ccc(C)cc1)c1c(N)n(Cc2ccccc2)c(=O)[nH]c1=O 8.76%
COc1cc(NC(=O)CN2C(=O)NC(CC(C)C)C2=O)cc(OC)c1OC (configuration not stated) 6.04%
CC1(C)C(=O)Nc2ccccc2N1C(=O)CN1C(=O)NC(CCc2ccccc2)C1=O (configuration not stated) 2.92%
Cc1cc(C)cc(NC(=O)COC(=O)CCCNC(=O)c2ccc(Cl)cc2)c1 3.85%
COc1ccc(CCNC(=O)c2ccc(N3CCCC3=O)cc2)cc1OC 12.5%
COc1ccc(-c2nnn(CC(=O)N(CC(=O)NCCC(C)C)c3ccccc3)n2)cc1OC 1.41%
Oc1ccc(-c2[nH]ncc2-c2ccc(Br)cc2)c(O)c1 26.8%
COc1ccc(-c2[nH]ncc2-c2ccc(Cl)cc2)c(O)c1 11.8%
CC(C)(C)c1ccc(C(=O)N/C(=C\c2ccco2)C(=O)Nc2ccccc2C(=O)O)cc1 7.9%
C[C@H](NC(=O)C1CCN(S(=O)(=O)c2ccccc2)CC1)C(=O)NC1CC1 4.17%
O=C(NCc1ccc2c(c1)OCO2)c1cc(-c2ccccc2)c(N2CCOCC2)s1 11.5%
Cc1ccc(NC2CCCN(C(=O)CCC3=NNC(=O)CC3)C2)cc1C (configuration not stated) 11.1%
COc1ccc(C(=O)C2CCCN(C(=O)CCC3=NNC(=O)CC3)C2)c(C)c1 (configuration not stated) -12.3%
O=C1CCC(C(=O)N2CCCC(Nc3ccc(F)cc3)C2)=NN1 (configuration not stated) 13.7%
COc1ccc(N2CCN(C(=O)C3=NNC(=O)CC3)CC2)cc1 4.93%
O=C(O)c1ccc(S(=O)(=O)N(Cc2ccc(F)cc2)C2CCCCC2)cc1 7.41%
O=C(Nc1ccc(N2CCOCC2)nc1)c1ccc(F)cc1 3.12%
COc1ccc2cc(/C=N/NC(=O)c3c(Cl)cnn3C)c(Cl)nc2c1 3.85%
Nc1c(Cl)ncnc1N/N=C/c1cccc(O)c1 -2.65%
COc1ccc(/C=N/Nc2ncnc(Cl)c2N)cc1OC 9.22%
Nc1c(Cl)ncnc1N/N=C/c1cccnc1 -0.02%
Nc1c(Cl)ncnc1NCCO 12.3%
Cc1ccc(/C=N/Nc2ncnc3nc[nH]c23)cc1 11.9%
Clc1ccc(/C=N/Nc2ncnc3nc[nH]c23)cc1 19.8%
Cc1ccc(CCNc2ncnc(Cl)c2N)cc1 6.24%
COc1cccc(/C=N/Nc2ncnc(Cl)c2N)c1O 7.43%
CC1CCc2cc(F)ccc2N1C(=O)CN1C(=O)c2ccccc2C1=O (configuration not stated) 7.46%
FC(F)(F)c1ccncc1-c1nnc(C2CCCCC2)o1 12.4%
CCCC(c1nnnn1Cc1ccc(OC)cc1)N1CCC(C(N)=O)CC1 (configuration not stated) 3.71%
CC12CC(NC(=O)N1c1cccc(C(=O)N3CCN(c4ccccc4F)CC3)c1)c1ccccc1O2 (configuration not stated) 4.9%
COC(=O)c1ccc(/C=N/NC(=O)C2CC(=O)N(c3ccc(OC)cc3)C2)cc1 (configuration not stated) -2.9%
CN(CC(=O)Nc1ccccc1C(F)(F)F)C(=O)CN1C(=O)C2CCCCC2C1=O (configuration not stated) 8.57%
COc1cccc2sc3cc(NCc4ccc5c(c4)OCO5)ccc3c(=O)c12 3.16%
CCN(CC)C(=O)C1=C(C)N(Cc2ccc(F)cc2)C(=O)C(CC(=O)NCc2ccco2)C1 (configuration not stated) 13.8%
CCn1cnc2cc(NCc3ccc(C)cc3)ccc21 25.6%
CCn1cnc2cc(NCc3ccc(Cl)cc3)ccc21 20%
COc1cc(NC(=S)N2CCCCC2C)cc(OC)c1OC (configuration not stated) 12.9%
CC(C)(C#CC(O)(c1ccccc1)c1ccccc1)N1CCCC1 11.3%
C[C@H]1CN(S(=O)C(C)(C)C)[C@@H](CCO)/C1=C\CCO (some centres not stated) 5.48%
C=CCNC(=O)CC(=O)N/N=C/c1ccccc1F -1.62%
Cc1cccc(N2CC(C(=O)Nc3cccc(S(=O)(=O)N4CCCCC4)c3)CC2=O)c1C (configuration not stated) 5.62%
CCOc1ccccc1OCCCOc1ccc(C)cc1Cl 12%
Cn1c(=O)c2nc(SCc3ccccc3)n(C)c2n(C)c1=O 6.08%
CCn1c(=O)n(C)c2c(=O)n(C)c(=O)n(C)c21 -0.22%
CNc1nc2c(c(=O)n(C)c(=O)n2C)n1Cc1ccccc1 -6.26%
CCCCn1c(Cl)nc2c1c(=O)n(C)c(=O)n2C 9.62%
CCCCn1c(C)nc2c(=O)n(C)c(=O)[nH]c21 4.63%
CCOC(=O)c1nc2c(=O)n(C)c(=O)n(C)c2n(C)c1=O 0.79%
CCCn1nc(C(=O)NNC(=O)CCCOc2ccc(OC)cc2)c2ccccc2c1=O 1.29%
Cc1nc(N2CCCCC2)c2sc(=S)n(C)c2n1 5.47%
CCOc1ccc(C(=O)NCCc2ccc3c(c2)OCCO3)cc1 6.99%
O=C(Nc1cc(C(F)(F)F)ccc1N1CCOCC1)c1ccc(F)cc1 9.9%
CS(=O)(=O)c1nc(S(=O)(=O)c2ccc(Cl)cc2)c(N2CCCCC2)s1 5.12%
COCCCNC(=O)C1CCC(CNS(=O)(=O)c2ccc(Cl)cc2)CC1 (configuration not stated) -9.18%
O=C(COc1ccc2c3c(c(=O)oc2c1)CCC3)NCCCN1CCCC1=O 9.27%
CC(C)=CCC/C(C)=C/CNC(=O)CC1C[C@H](C(=O)N2CCOCC2)[C@@]2(C)c3[nH]c4ccccc4c3CCN2C1=O (some centres not stated) 7.27%
COc1ccc(-c2ccccc2[C@H]2[C@@H]3C=CC[C@@H](C)[C@@H]3C(=O)N2Cc2ccccc2)cc1 5.83%
C/C(=N\Nc1nc(-c2cc(C)ccc2C)cs1)c1cc2ccccc2oc1=O 6.23%
O=C(c1cc(Cl)ccc1F)N1CCCC(Nc2ccc3c(c2)OCCO3)C1 (configuration not stated) 30.3%
COc1ccc(C(=O)C2CCCN(C(=O)c3ccc(CSC)o3)C2)cc1F (configuration not stated) 5.42%
Cc1cc(C)c(C(=O)N2CCCC(Nc3ccc(F)cc3)C2)o1 (configuration not stated) 1.75%
Cc1ccc(NC2CCCN(C(=O)c3ccccc3N3CCOCC3)C2)cc1C (configuration not stated) 0.36%
O=C(c1ccccc1N1CCOCC1)N1CCCC(Nc2ccc(F)cc2)C1 (configuration not stated) 9.71%
CSCc1ccc(C(=O)N2CCCC(Nc3ccc(F)cc3)C2)o1 (configuration not stated) 7.33%
Cc1cc(C)c(C(=O)N2CCCC(Nc3ccc(C)c(C)c3)C2)o1 (configuration not stated) -18%
COC(=O)c1cccc(C(=O)N2CCCC(Nc3ccc4c(c3)OCCO4)C2)c1 (configuration not stated) 29.2%
